Consider 70 compounds from PubChem BioAssay AID588342 (National Center for Advancing Translational Sciences (NCATS), 2011).

Molecules are shown by their SMILES. About 25,000 (6.9%) of roughly 360,000 compounds were called active. Roughly 9% stayed inconclusive and do not appear here. Calls come from the whole dose curve; as a rule, active = well fitted inhibition curve with a large enough effect; inconclusive = small, poorly fitted or top-dose-only effect; inactive = flat fitted curve, though single readings scatter. Only a selection was taken, and actives are over-represented in it overall.
Potency is the fitted concentration of half-maximal effect.

Luciferin 4-monooxygenase (Photinus pyralis), sequence (P08659 whole entry, looked up): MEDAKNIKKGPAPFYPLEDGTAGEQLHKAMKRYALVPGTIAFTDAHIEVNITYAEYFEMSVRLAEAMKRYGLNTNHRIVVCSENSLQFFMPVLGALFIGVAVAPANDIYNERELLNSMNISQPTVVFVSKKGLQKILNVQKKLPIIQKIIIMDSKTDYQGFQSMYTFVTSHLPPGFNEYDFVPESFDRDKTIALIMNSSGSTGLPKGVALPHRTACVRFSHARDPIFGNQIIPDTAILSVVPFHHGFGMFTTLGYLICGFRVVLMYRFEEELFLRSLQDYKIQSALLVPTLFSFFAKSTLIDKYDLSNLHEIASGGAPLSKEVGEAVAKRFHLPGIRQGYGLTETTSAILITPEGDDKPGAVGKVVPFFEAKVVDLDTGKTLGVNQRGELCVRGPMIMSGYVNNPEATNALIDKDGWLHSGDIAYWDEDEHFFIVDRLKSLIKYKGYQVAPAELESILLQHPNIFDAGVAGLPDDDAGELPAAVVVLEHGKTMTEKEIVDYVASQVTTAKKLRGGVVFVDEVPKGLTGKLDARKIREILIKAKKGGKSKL

In this test the target is Luciferin 4-monooxygenase (Photinus pyralis) (UniProt P08659). Nature of the test: qHTS profiling assay for firefly luciferase inhibitor/activator using purifed enzyme and Km concentrations of substrates (counterscreen for miR-21 project).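 For activity change, negative = inhibition: plate controls were vehicle for no effect and reference inhibitor for full effect.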 Note: nearly all actives have a fitted effect of over 55% in size. Conditions: purified FLuc, luminescence inhibition; series mostly up to 57.5 µM; activity change, negative = inhibition: at the top concentration. In outline:
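Biochemical qHTS of compounds, final roughly 60 µM downward over six points, against 10 nM purified firefly luciferase using Km concentrations of substrates (10 uM D-luciferin, 10 uM ATP) in Tris acetate pH 7.5 buffer; luminescence output.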
On the technique in general: In qHTS, concentration-response curves come from the screen itself.
In the case of `Cc1ccccc1Nc1nnc(SCC(=O)c2cc3ccccc3o2)s1`, the “activity change, negative = inhibition” value is -1.37% (inactive).

For the compound `C[C@H](NC(=O)c1[nH]cnc1C(=O)Nc1nccs1)c1ccccc1`, the “activity change, negative = inhibition” value is -2.61% (inactive).

In the case of `COCCN(C(=O)CC1CCCCC1)c1c(N)n(CC(C)C)c(=O)[nH]c1=O`, the “activity change, negative = inhibition” value was 0.775% (inactive).

With `Cc1ccccc1CC1(CO)CCCN(C(=O)c2cc(-c3ccccc3)no2)C1` (stereo not given), the “activity change, negative = inhibition” value was -8.7% (inactive).

Consider `COc1ccc(NC(=O)c2cc(-c3cc(OC)c(OC)c(OC)c3)nc3ccccc23)c(OC)c1`, for which the “activity change, negative = inhibition” value is -14.7% (inactive).

For the compound `Cc1ccc2c(c1)N(C(=O)CCC(=O)NCc1ccccc1F)CC(C)O2` (stereo not given), the “activity change, negative = inhibition” value was 2.57% (inactive).

On to `O=C(/C=C/c1ccc(Cl)cc1Cl)c1cccnc1`, for which the Potency is 15.1 µM (active).

Consider `O=C1CCNCCN1[C@H](CO)Cc1ccccc1`, for which the “activity change, negative = inhibition” value is 1.19% (inactive).

For the compound `COc1ccc(/C=C(/NC(=O)c2ccco2)C(=O)Nc2ccc(C(C)=O)cc2)cc1`, the “activity change, negative = inhibition” value was -4.55% (inactive).

In the case of `CC(C)NS(=O)(=O)c1ccc(NC(=O)c2cccnc2)cc1`, the “activity change, negative = inhibition” value was -0.0382% (inactive).

For `Cc1[nH]n(-c2ccccc2)c(=O)c1N=Nc1ccccc1C(=O)N1CCCCC1`, the “activity change, negative = inhibition” value was -2.84% (inactive).

Consider `CCOC(=O)c1cnc(Nc2nc3ccccc3o2)nc1CSC(=S)N1CCCCC1`, for which the Potency is 9.53 µM (active).

`O=c1[nH]c2cccnc2n1-c1ccc([N+](=O)[O-])cc1`: the “activity change, negative = inhibition” value was -0.226% (inactive).

As for `O=C1CC[C@H](O)CCN1[C@H](CSc1ccc(Br)cc1)Cc1ccccc1`, the “activity change, negative = inhibition” value was -2.89% (inactive).

Turning to `CC(C)CCNC(=O)CSc1nc2ccccc2nc1Cc1ccc(Cl)cc1`, the “activity change, negative = inhibition” value is -4.71% (inactive).

In the case of `Cc1ccc(C(=O)/C=C/c2c(C)nn(-c3ccccc3)c2Cl)cc1`, the Potency is 6.01 µM (active).

Consider `O=C(Nc1ccccc1C(=O)N1CCCCC1)c1ccco1`, for which the “activity change, negative = inhibition” value is 2.11% (inactive).

For `CC1CCCCC12NC(=O)N(CC(=O)Nc1ccc(S(=O)(=O)Nc3ncccn3)cc1)C2=O` (stereo not given), the “activity change, negative = inhibition” value is 0.431% (inactive).

On to `O=C1C=C(NCCNc2c(F)c(F)c(CO)c(F)c2F)CCC1`, for which the “activity change, negative = inhibition” value was 1.96% (inactive).

For `COc1ccc(S(=O)(=O)c2c(Nc3ccc(C)cc3)sc(C(=O)c3ccc(C)cc3)c2N)cc1`, the “activity change, negative = inhibition” value is -0.422% (inactive).

On to `Cc1ccc(-c2noc(CSc3nnnn3-c3ccccc3)n2)cc1`, for which the “activity change, negative = inhibition” value is -3.75% (inactive).

Consider `Cc1cccc(N2CCN(C(=O)c3cc4c(=O)oc5ccccc5c4s3)CC2C)c1` (stereo not given), for which the “activity change, negative = inhibition” value was -0.651% (inactive).

Consider `Cc1ccc(OCC(=O)OCc2cc(=O)n3nc(C4CC4)sc3n2)cc1C`, for which the “activity change, negative = inhibition” value is -5.73% (inactive).

With `Cc1cccc(-c2oc3ccc(-c4ccc5c(c4)OCO5)cc3c2C#Cc2cncn2C)c1`, the “activity change, negative = inhibition” value was -28% (inactive).

With `CC1CN(C(=S)Nc2ccc(Br)cc2Cl)CC(C)O1` (stereo not given), the “activity change, negative = inhibition” value is -1.05% (inactive).

As for `COC(=O)[C@@H]1C[C@H]2CC[C@H](O)C[C@H]2N1Cc1ccc(N2CCN(C)CC2)cc1`, the “activity change, negative = inhibition” value was -1.08% (inactive).

On to `Oc1ccccc1N1CCN(c2ncnc3sc(-c4ccccc4)cc23)CC1`, for which the “activity change, negative = inhibition” value was -11.7% (inactive).

In the case of `O=C(c1ccc2c(c1)N(Cc1ccc(Cl)cc1)C(=O)c1ccccc1S2(=O)=O)N1CCCCC1`, the “activity change, negative = inhibition” value is 7.03% (inactive).

Consider `O=C(COc1coc(CN2CCN(c3ccccc3)CC2)cc1=O)Nc1ccccc1F`, for which the “activity change, negative = inhibition” value was -0.456% (inactive).

Consider `Cn1nnc2c(N3CCN(c4ccccc4)CC3)ncnc21`, for which the “activity change, negative = inhibition” value was -8.03% (inactive).

With `O=C(CN1CCN(c2ccccn2)CC1)NC1CCCCC1`, the “activity change, negative = inhibition” value is -0.747% (inactive).

Take `C/C(=N\Nc1cccc(C(=O)O)c1)c1ccc2c(c1)Nc1ccccc1S2`: the Potency was 7.57 µM (active).

As for `CC(=O)Oc1ccc2c(c1)C(=O)c1ccccc1C2=O`, the Potency was 8.49 µM (active).

As to `CC(C)(C)N1CC(c2nc3ccccc3n2Cc2ccc(F)cc2)CC1=O` (stereo not given), the “activity change, negative = inhibition” value was -0.554% (inactive).

As to `Cc1ccc(F)cc1S(=O)(=O)Nc1cccc(C(=O)N2CCCC(C(N)=O)C2)c1` (stereo not given), the “activity change, negative = inhibition” value is 1.32% (inactive).

Regarding `O=C(NC1CC(=O)N(c2ccc(F)cc2)C1)C1CCCCC1` (stereo not given), the “activity change, negative = inhibition” value was 1.54% (inactive).

As for `COc1ccc(-c2cc(C(=O)n3cnc4ccccc43)c3ccccc3n2)cc1`, the Potency was 5.36 µM (active).

Take `Cc1cccc(Nc2nc(-c3ccccc3)cs2)n1`: the Potency was 3.79 µM (active).

Turning to `O=C(Nc1ccc(Cl)cn1)c1cnn2cccnc12`, the Potency is 7.57 µM (active).

In the case of `CCOC(=O)c1sc(NC(=O)C(CC)Sc2nccn2C)nc1C` (stereo not given), the “activity change, negative = inhibition” value is 4.46% (inactive).

On to `Cc1ccc(NC(=S)NCCc2ccc(Cl)cc2)c(C)c1`, for which the “activity change, negative = inhibition” value is -4.33% (inactive).

For `CCOC(=O)C1CCCN(C(=O)Cn2ncc3c(C)n(Cc4ccc(F)cc4)c(C)c3c2=O)C1` (stereo not given), the “activity change, negative = inhibition” value was -11.5% (inactive).

Consider `CCCN(CCC)C(=O)C1CCCN(c2ncnc3c2nc2n3CCCCC2)C1` (stereo not given), for which the “activity change, negative = inhibition” value is 1.38% (inactive).

Regarding `CN(C(=O)c1ccc2c(c1)N(Cc1cccc(Cl)c1)C(=O)c1ccccc1S2=O)C1CCCCC1` (stereo not given), the “activity change, negative = inhibition” value is -10.7% (inactive).

With `N#Cc1ccccc1Cn1cnc2nc3c(cc2c1=O)CCCC3`, the “activity change, negative = inhibition” value is 2.97% (inactive).

On to `COc1cccc(C(=O)c2sc3nc(-c4ccccc4)cc(C(F)(F)F)c3c2N)c1`, for which the “activity change, negative = inhibition” value was -0.554% (inactive).

On to `CCOc1ccc(CNC(=O)c2ccc3nc(CC)c(CC)nc3c2)cc1OC`, for which the “activity change, negative = inhibition” value was 2.17% (inactive).

On to `Cc1ccc(NC(=O)C(C)Sc2nnc(C3CC3)n2C2CC2)cc1S(=O)(=O)N1CCOCC1` (stereo not given), for which the “activity change, negative = inhibition” value was 12.6% (inactive).

Consider `Cc1ccc(OCCSc2nc(C)c(Cc3ccccc3)c(=O)[nH]2)cc1`, for which the “activity change, negative = inhibition” value is -5.18% (inactive).

`COc1ccc(C2(C)ON(c3ccccc3C(F)(F)F)C2=O)cc1` (stereo not given): the “activity change, negative = inhibition” value was 0.0812% (inactive).

`CCc1ccccc1NC1c2ccccc2C(=O)N1c1cccnc1` (stereo not given): the “activity change, negative = inhibition” value is -0.0554% (inactive).

As to `COc1ccc(OC)c(Nc2nc3ccccc3n3cnnc23)c1`, the “activity change, negative = inhibition” value is -12.2% (inactive).

Regarding `CCOC(=O)C1=C(c2ccccc2)NC(=S)NC1c1ccc(Cl)cc1` (stereo not given), the “activity change, negative = inhibition” value was 1.44% (inactive).

Regarding `COc1cc(OC)c(C(=O)OCC(=O)N2CC(=O)Nc3ccccc32)cc1OC`, the “activity change, negative = inhibition” value was 0.484% (inactive).

Regarding `CCCC(=O)Nc1ccc(C(=O)N/N=C/c2ccc[nH]2)cc1`, the “activity change, negative = inhibition” value is -18% (inactive).

With `Cc1ccc(NC(=O)COC(=O)CN2CCCCCC2=O)c(C)c1`, the “activity change, negative = inhibition” value was 2.69% (inactive).

For `O=C1NN(c2ccccc2)C(=O)/C1=C/c1ccc(-c2cccc(C(=O)O)c2)o1`, the Potency was 26.9 µM (active).

Consider `COc1ccc(-n2ncc3c(SCC(=O)NNC(C)=O)ncnc32)cc1`, for which the Potency was 16.9 µM (active).

Turning to `COc1ccc(CNC(=O)COC(=O)c2c(C)nn(-c3ccccc3)c2C)cc1OC`, the “activity change, negative = inhibition” value was 0.209% (inactive).

For `O=c1c2ccccc2nc2n1C1(CCCCC1)Cc1ccccc1-2`, the “activity change, negative = inhibition” value was -1.54% (inactive).

As for `Cc1ccnc(NS(=O)(=O)c2ccc(NC(=O)c3ccc(S(=O)(=O)N(C)C)cc3)cc2)n1`, the “activity change, negative = inhibition” value is -7.16% (inactive).

With `Cn1c(=O)nc2n(-c3ccc(Br)cc3)c3cccc(Cl)c3cc-2c1=O`, the “activity change, negative = inhibition” value is -1.13% (inactive).

With `CC(=NCC1CCCO1)c1c(O)[nH]c(=O)[nH]c1=O` (stereo not given), the “activity change, negative = inhibition” value was 2.32% (inactive).

In the case of `Cc1ccc(S(=O)(=O)NCCC(=O)NC2CCN(Cc3ccccc3)CC2)cc1`, the “activity change, negative = inhibition” value was 4.15% (inactive).

Take `O=C(c1ccc(Cl)s1)N(Cc1nnc(-c2ccccc2Cl)o1)C1CC1`: the Potency is 19 µM (active).

`COc1ccc(-c2cn3cccnc3n2)cc1`: the Potency is 13.5 µM (active).

Consider `CC1CCCN(CC(O)COc2ccc3c(c2)OCO3)C1` (stereo not given), for which the “activity change, negative = inhibition” value is 1.9% (inactive).

In the case of `COC(=O)c1ccc(NC(=O)c2ccco2)cc1`, the Potency was 15.1 µM (active).

Regarding `O=C(NCCCN1CCCC1=O)c1ccc(S(=O)(=O)Nc2ccccc2)cc1`, the “activity change, negative = inhibition” value is -0.641% (inactive).

As to `CCn1c(SCC(=O)Nc2ccc(S(=O)(=O)Nc3onc(C)c3C)cc2)nnc1-c1ccccc1`, the “activity change, negative = inhibition” value was 2.13% (inactive).
